Results taken from PubChem BioAssay (Tox21).
Unmarked numbers belong to inactive results. Records with an inconclusive call do not appear. Where a call stands in place of a potency, no number is given. The source made the active and inactive calls. Unless noted, the call rests on the fitted dose curve.

Legend:
[1] = Caspase-3/7 induction in CHO-K1 cells by small molecules, qHTS assay (AID 1346980; active means well fitted curve in the direction sought with a large enough effect in the repeat runs; an effect the other way counts as inactive or inconclusive; further: nearly all actives have a fitted effect of over 15% in size); settings: CHO-K1 caspase-3/7 induction, Caspase-Glo luminescence, 17 h; series mostly up to 92.4 µM
Procedure, shortened: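 Wild-type CHO-K1 cells exposed to compounds for 17hr at 37 C, 5% CO2. Caspase-3/7 activity then measured by Caspase-Glo 3/7 luminescence after 30min at room temperature.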

[2] = target: Nuclear receptor subfamily 1 group I member 2 (Homo sapiens) (UniProt O75469); assay: Human pregnane X receptor (PXR) small molecule agonists, qHTS assay (AID 1346982; active means well fitted curve in the direction sought with a large enough effect in the repeat runs; an effect the other way counts as inactive or inconclusive; further: nearly all actives have a fitted effect of over 35% in size; further: potency means the concentration at half of the fitted maximal effect); settings: PXR-Luc HepG2, CYP3A4 luciferase reporter, 24 h; series mostly up to 92.4 µM
Procedure, shortened: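 Tox21 qHTS; PXR-Luc HepG2; compounds pinned from DMSO; 24 hr, 37 C; ONE-Glo luciferase detection, 30 min room temperature.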

[3] = target: Acetylcholinesterase (Homo sapiens) (UniProt P22303); assay: Acetylcholinesterase (AChE) small molecule antagonists: colormetric cell-based qHTS assay (AID 1347395); settings: SH-SY5Y cells AChE activity, colorimetric (Ellman); series mostly up to 115 µM; further: nearly all actives have a fitted effect of over 30% in size; further: potency means the concentration at half of the fitted maximal effect
Procedure, shortened: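 SH-SY5Y cells attached overnight, exposed to compound 30 min at 37 C, then given DTNB/acetylthiocholine; after 90 min at 37 C, colorimetric thiocholine read gives cellular AChE activity.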

[4] = target: Acetylcholinesterase (Homo sapiens) (UniProt P22303); assay: Acetylcholinesterase (AChE) small molecule antagonists: enzyme-based qHTS assay (AID 1347397); settings: Potency: AChE enzyme activity inhibition; series mostly up to 115 µM; further: nearly all actives have a fitted effect of over 55% in size; further: potency means the concentration at half of the fitted maximal effect
Procedure, shortened: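 In this quantitative HTS, compounds from the Tox21 10K collection were preincubated 30 min at ambient temperature with recombinant human AChE dispensed at 50 mU/mL. Hydrolysis of acetylthiocholine was then followed for 10 min by DTNB colour development.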

[5] = target: Acetylcholinesterase (Homo sapiens) (UniProt P22303); assay: Acetylcholinesterase (AChE) small molecule antagonists: fluorescence cell-based qHTS assay (AID 1347398); settings: SH-SY5Y cells; Potency: AChE activity; series mostly up to 115 µM; further: nearly all actives have a fitted effect of over 50% in size; further: potency means the concentration at half of the fitted maximal effect
Procedure, shortened: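 Cells (SH-SY5Y) attached overnight, were dosed with compound or DMSO vehicle for 30 min at 37 C, and then incubated 40 min at room temperature with acetylthiocholine and Thiolite Green; green fluorescence indexed AChE activity.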

[6] = Caspase-3/7 induction in HepG2 cells by small molecules, qHTS cell viability counter screen (AID 1346981; active means well fitted curve in the direction sought with a large enough effect in the repeat runs; an effect the other way counts as inactive or inconclusive; further: nearly all actives have a fitted effect of over 30% in size; further: potency means the concentration at half of the fitted maximal effect); settings: CellTiter-Fluor fluorescence, 17 h; series mostly up to 92.4 µM
Procedure, shortened: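 After a 5-hr attachment period at 37 C and 5% CO2, wild-type HepG2 cells received compounds in DMSO. Sixteen hours later CellTiter-Fluor was dispensed and the fluorescent signal quantified after a further hour.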

[7] = target: Nuclear receptor subfamily 1 group I member 2 (Rattus norvegicus) (UniProt Q9R1A7); assay: Rat pregnane X receptor (rPXR) activation by small molecules, qHTS assay (AID 1346983; active means well fitted curve in the direction sought with a large enough effect in the repeat runs; an effect the other way counts as inactive or inconclusive; further: nearly all actives have a fitted effect of over 20% in size); settings: rPXR luciferase reporter cells, One-Glo luminescence, 24 h; max activation: stronger effect = higher value
Procedure, shortened: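 Cell-based rPXR activation assay: rPXR cells, 2,000 per well, rested 5hr at 37 C, then exposed to compounds in DMSO for 24 hr at 37 C. Luciferase activity read by One-Glo luminescence after 30 min at room temperature.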

[8] = target: Nuclear receptor subfamily 1 group I member 2 (Homo sapiens) (UniProt O75469); assay: CYP3A4 induction through human pregnane X receptor (PXR) by small molecules, qHTS assay (AID 1346984; active means well fitted curve in the direction sought with a large enough effect in the repeat runs; an effect the other way counts as inactive or inconclusive; further: nearly all actives have a fitted effect of over 40% in size); settings: DPX-2 HepG2 PXR, CYP3A4-luciferin luminescence, 24 h; series mostly up to 46.1 µM
Procedure, shortened: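 Cells (DPX-2; HepG2 with PXR element plus CYP3A4-promoter luciferase) settled 5hr, then were treated 24hr at 37C. A 3hr, 3uM-final Luciferin-IPA step preceded luminescence measurement with One-Glo.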

[9] = target: Nuclear receptor subfamily 1 group I member 2 (Homo sapiens) (UniProt O75469); assay: Human pregnane X receptor (PXR) activation by small molecules, qHTS assay (AID 1346985; active means well fitted curve in the direction sought with a large enough effect in the repeat runs; an effect the other way counts as inactive or inconclusive; further: nearly all actives have a fitted effect of over 40% in size); settings: DPX-2 HepG2 CYP3A4-luciferase, 24 h; series mostly up to 38.3 µM
Procedure, shortened: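 DPX-2 cells (HepG2 co-transfected with a PXR response element and a CYP3A4-promoter luciferase construct) were seeded at 2,000 per well, rested 5 hr at 37C, then exposed to DMSO-dissolved compounds for 24 hr. Activation was read as luciferase luminescence.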

Chain of Acetylcholinesterase (Homo sapiens) (P22303 whole entry, looked up): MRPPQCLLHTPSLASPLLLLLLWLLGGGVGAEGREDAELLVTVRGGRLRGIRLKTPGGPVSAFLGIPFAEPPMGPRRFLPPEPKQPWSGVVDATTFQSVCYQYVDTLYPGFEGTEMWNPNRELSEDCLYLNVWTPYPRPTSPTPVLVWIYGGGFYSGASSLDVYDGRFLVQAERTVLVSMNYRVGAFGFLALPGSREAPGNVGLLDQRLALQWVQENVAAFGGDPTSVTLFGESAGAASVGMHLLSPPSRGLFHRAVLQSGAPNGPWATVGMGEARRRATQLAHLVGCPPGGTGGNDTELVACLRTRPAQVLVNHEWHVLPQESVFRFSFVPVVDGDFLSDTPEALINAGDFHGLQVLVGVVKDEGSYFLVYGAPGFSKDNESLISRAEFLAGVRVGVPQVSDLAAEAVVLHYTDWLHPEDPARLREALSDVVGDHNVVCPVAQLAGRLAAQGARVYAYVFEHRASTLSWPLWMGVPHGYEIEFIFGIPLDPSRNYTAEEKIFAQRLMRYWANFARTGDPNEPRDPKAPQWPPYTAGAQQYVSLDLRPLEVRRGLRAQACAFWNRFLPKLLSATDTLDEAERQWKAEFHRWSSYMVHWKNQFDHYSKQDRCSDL
Chain of Nuclear receptor subfamily 1 group I member 2 (Rattus norvegicus) (Q9R1A7 whole entry, looked up): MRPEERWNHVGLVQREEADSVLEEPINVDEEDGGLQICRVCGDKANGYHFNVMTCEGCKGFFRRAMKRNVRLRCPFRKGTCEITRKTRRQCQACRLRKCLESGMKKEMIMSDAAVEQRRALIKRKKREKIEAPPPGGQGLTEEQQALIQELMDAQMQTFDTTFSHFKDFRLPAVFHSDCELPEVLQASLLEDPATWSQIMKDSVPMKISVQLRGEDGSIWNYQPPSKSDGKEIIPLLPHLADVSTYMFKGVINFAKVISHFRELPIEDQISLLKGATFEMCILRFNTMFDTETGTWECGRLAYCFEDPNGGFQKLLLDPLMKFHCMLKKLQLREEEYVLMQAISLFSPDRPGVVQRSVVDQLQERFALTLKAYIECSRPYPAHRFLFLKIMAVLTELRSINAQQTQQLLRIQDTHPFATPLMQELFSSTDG
Chain of Nuclear receptor subfamily 1 group I member 2 (Homo sapiens) (O75469 whole entry, looked up): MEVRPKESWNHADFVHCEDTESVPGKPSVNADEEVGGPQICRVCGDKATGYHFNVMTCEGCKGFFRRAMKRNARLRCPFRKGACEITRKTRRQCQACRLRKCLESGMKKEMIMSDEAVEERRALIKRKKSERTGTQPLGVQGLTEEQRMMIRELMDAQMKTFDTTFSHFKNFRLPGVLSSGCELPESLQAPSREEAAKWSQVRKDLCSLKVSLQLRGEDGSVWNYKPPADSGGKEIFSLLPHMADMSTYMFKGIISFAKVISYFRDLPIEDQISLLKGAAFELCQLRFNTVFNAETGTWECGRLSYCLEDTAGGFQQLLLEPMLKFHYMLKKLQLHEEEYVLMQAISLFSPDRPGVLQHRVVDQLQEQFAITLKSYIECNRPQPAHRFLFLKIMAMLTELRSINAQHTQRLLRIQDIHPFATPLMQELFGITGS

Row | SMILES | Potency [1] | Potency [2] | Potency [3] | Potency [4] | Potency [5] | Potency [6] | max activation [7] [%] | Potency [8] | Potency [9]
1 | Oc1c(Br)c(Br)c(Br)c(Br)c1Br | inactive | 61.5 µM (active) | inactive | inactive | inactive |  |  |  | 
2 | c1ccc2cc3c(cc2c1)-c1cccc2cccc-3c12 |  |  | inactive | inactive | inactive | inactive |  |  | 
3 | COC(=O)N(C(=O)N1CO[C@@]2(C(=O)OC)Cc3cc(Cl)ccc3C2=N1)c1ccc(OC(F)(F)F)cc1 |  | 1.67 µM (active) | inactive | inactive | inactive | inactive |  |  | 
4 | Oc1c(Cl)c(Cl)cc(Cl)c1Cl | inactive |  | inactive | inactive | inactive | inactive |  |  | 
5 | O=C1NCN(c2ccccc2)C12CCN(CC1COc3ccccc3O1)CC2 (stereo not drawn) |  | 5.96 µM (active) | inactive | inactive | inactive | inactive |  |  | 
6 | SCc1ccco1 | inactive | inactive | inactive | inactive | inactive | inactive |  |  | 
7 | COC(=O)N(C(=O)N1COC2(C(=O)OC)Cc3cc(Cl)ccc3C2=N1)c1ccc(OC(F)(F)F)cc1 (stereo not drawn) | inactive | 10.6 µM (active) | inactive | inactive | inactive | inactive |  |  | 
8 | COP(=S)(OC)Oc1cc(Cl)c(Br)cc1Cl | inactive | 12.2 µM (active) |  | inactive | inactive | inactive |  |  | 
9 | CC1(C)CC/C(=C/c2ccc(Cl)cc2)C1(O)Cn1cncn1 (stereo not drawn) |  | 12.1 µM (active) | inactive | inactive | inactive | inactive |  |  | 
10 | C[C@@H](Oc1ccc(Cl)cc1Cl)C(=O)O | inactive | inactive | inactive | inactive | inactive | inactive |  |  | 
11 | Cc1c(Cl)c(=O)oc2cc(OP(=O)(OCCCl)OCCCl)ccc12 | inactive |  | 3.89 µM (active) | 0.246 µM (active) | 0.275 µM (active) | inactive | 8.02 | inactive | 
12 | CC(C)[C@H](C(=O)O[C@H](C#N)c1cccc(Oc2ccccc2)c1)c1ccc(Cl)cc1 | inactive | 4.32 µM (active) | inactive | inactive | inactive | inactive |  |  | 
13 | CC(C)OC(=O)C(O)(c1ccc(Cl)cc1)c1ccc(Cl)cc1 |  | 21.7 µM (active) | inactive | inactive | inactive | inactive |  |  | 
14 | CS(=O)(=O)c1ccc(C(=O)C2C(=O)CCCC2=O)c([N+](=O)[O-])c1 | inactive |  | 27.2 µM (active) |  |  |  |  |  | 
15 | CC(C)(O)c1cnn2c(-c3ccc(F)c(-c4c(F)cccc4C#N)c3)cnc2n1 | inactive | 2.43 µM (active) |  | inactive | 28.3 µM (active) |  |  |  | 
16 | O=C(O)COc1nc(Cl)c(Cl)cc1Cl |  |  | inactive | inactive | inactive |  |  |  | 
17 | OC(c1ccc(Cl)cc1)(c1ccc(Cl)cc1)C(Cl)(Cl)Cl |  | 24.3 µM (active) | inactive | inactive | inactive | inactive |  |  | 
18 | O=c1[nH]c2ccccc2n1CCCN1CCC(n2c(=O)[nH]c3cc(Cl)ccc32)CC1 | inactive |  |  |  |  |  | -1.24 |  | 
19 | C[C@@H]1O[C@@H](O[C@@H]2C=C3CC[C@@H]4[C@H](CC[C@]5(C)[C@@H](c6ccc(=O)oc6)CC[C@]45O)[C@@]3(C)CC2)[C@H](O)[C@H](O)[C@H]1O |  | inactive | inactive | inactive | inactive |  | -3.43 |  | inactive
20 | CC[C@H]1C[C@@H]2C[C@H]3c4[nH]c5ccc(OC)cc5c4CCN(C2)[C@@H]13 | inactive |  | inactive | inactive |  |  |  |  | 
21 | C[C@H]1CC[C@@H]2[C@@H](C)[C@H]3[C@H](C[C@H]4[C@@H]5CC=C6CC(O[C@@H]7O[C@H](CO)[C@H](O)[C@H](O[C@@H]8O[C@H](CO)[C@@H](O)[C@H](O)[C@H]8O)[C@H]7O[C@H]7O[C@@H](C)[C@H](O)[C@@H](O)[C@H]7O)CC[C@]6(C)[C@H]5CC[C@]34C)N2C1 (stereo partly drawn) | inactive |  | 26 µM (active) | inactive | 2.92 µM (active) | 31.6 µM (active) | -11.8 | inactive | inactive
22 | Nc1ccccc1C(=O)OC/C=C/c1ccccc1 |  | 21.7 µM (active) | inactive | inactive | inactive | inactive |  |  | 
23 | CCOP(=O)(NC(C)C)Oc1ccc(SC)c(C)c1 (stereo not drawn) | inactive | 7.7 µM (active) | 58.6 µM (active) | 84.4 µM (active) | 15.9 µM (active) |  |  |  | 
